Source: PubChem BioAssay
In the library only some 4% were active in any assay of this set; here they are far more common.
PAX8 inh HTS: inhibitors of PAX8 transcriptional activity in RMG-I cells; RMG-I TPO-luciferase reporter, SteadyGlo, 24 h; inhibition, % at 12.6 µM; hit rate 1.2% among 360,000;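 active = mean replicate inhibition at least 60% with every replicate also reaching 60%; inconclusive = only one of the two criteria is met; inactive = mean below 60% and not all replicates reaching 60%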;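 note: luciferase light reporting Pax8 driven TPO promoter activity; plate controls were median of neutral control wells for no effect and mitoxantrone controls for full effect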
Wnt bcat act: activates Wnt/beta-catenin signaling in a reporter cell assay | activator, plate reader | hit rate 1.2% among 300,000 | AID 743398 | activation, % at 9.35 µM; in the data active = activation above about 30%, passing the limit was not always enough; inconclusive = no clear call, values can overlap the other calls;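 note: 0% = neutral control wells and 100% = positive control wells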
esBAF inh: SWI/SNF esBAF complex inhibition; mouse ES cells, Bmi1-luciferase knock-in reporter, 24 h; 100% = twice the neutral-well signal; reporter increase, % at 12.5 µM; hit rate 2% among 350,000; in the data active = activation above about 40%; inconclusive = no clear call, values can overlap the other calls;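 note: 0% = median of the plate's neutral control wells and 100% = double that signal; a rise in the Bmi1 reporter signal indicates esBAF inhibition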
TRPM1 prom inh: inhibitors of MITF-driven TRPM1 promoter in melanoma cells; SK-MEL-5 TRPM1 promoter luciferase, 24 h; inhibition, % at 12.5 µM; hit rate 0.83% among 330,000; AID 488899;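 active = mean inhibition across replicates of 60% or more, whatever share of single replicates reaches that level; inconclusive = some that reach 60%, reason not given; inactive = mean inhibition across replicates below 60%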
MITF TRPM1 HTS: MITF TRPM1 promoter activation in melanoma cells. SK-MEL-5 TRPM1-promoter luciferase, 24 h; % of positive control, neutral wells = 0. activation, % at 12.5 µM. hit rate 0.75% among 300,000. AID 588334;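 active = mean activation of at least 80% with every replicate also reaching 80%; inconclusive = mean reaches 80% but some replicate falls short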;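 note: 0% = neutral control wells and 100% = parthenolide positive control wells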
EWS-Fli inh: inhibitors of EWS/Fli oncoprotein transcriptional activity | AID 651661 | inhibition, % at 12.6 µM | hit rate 0.67% among 350,000 | A673 NR0B1-luciferase reporter, viability-normalised;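 active = mean inhibition of at least 50% after viability correction, with every replicate also passing that limit; inconclusive = mean reaches 50% but only one of two replicates passes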;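 note: firefly luciferase signal divided by Alamar Blue viability fluorescence both relative to DMSO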
Starred values were filed as active, the others as inactive; ? = inconclusive; . = no result given.

SMILES | PAX8 inh HTS | Wnt bcat act | esBAF inh | TRPM1 prom inh | MITF TRPM1 HTS | EWS-Fli inh
C[C@@H]1CCCCO[C@@H](CN(C)Cc2ccc(C(F)(F)F)cc2)[C@H](C)CN([C@@H](C)CO)C(=O)c2cc(NS(=O)(=O)c3cccs3)ccc2O1 | ? | . | 9 | . | . | 12
COc1ccc(-n2nc3c(N4CCC(C(=O)NCc5ccccc5C)CC4)nnc(C)c3c2C)cc1 | . | . | 3 | 85* | -85 | .
C=CCn1c(C)cc(C(=O)COc2ncnc3sccc23)c1C | . | 30 | -23 | -67 | 74 | .
CCN1[C@@H]2c3ccc(-c4ccccc4)c(=O)n3C[C@@H]2[C@@H](CO)[C@@H]1C(=O)NCc1ccccc1 | . | . | -2 | . | . | 5
C[C@H](CO)N1C[C@H](C)[C@@H](CN(C)S(=O)(=O)c2ccccc2)Oc2cc(Br)ccc2S1(=O)=O | . | . | 2 | . | . | 1
COc1cc(NC(=O)COc2ccccc2Cl)ccc1NC(=O)c1cccs1 | -47 | -8 | 26 | -40 | 35 | -34
Cc1ccc(NC(=O)Nc2cccc(F)c2)nc1 | -197 | 4 | 53* | -62 | . | -121
OCCn1c(-c2ccc3c(c2)OCO3)csc1=Nc1ccccc1 | -49 | 22 | 78* | -16 | 13 | .
Cc1ccoc1C(=O)Nc1ccc2ccccc2c1 | 4 | 15 | -37 | -3 | 3 | 51*
CN1C/C(=C/c2cccnc2)C(=O)/C(=C/c2cccnc2)C1 | -2 | . | . | 100* | -100 | .
CCSc1nc(N)nc(-c2cccs2)c1C#N | . | -4 | 49* | -30 | 30 | .
CC(=O)N1CC(=O)N2[C@H](C1)[C@H](c1ccc(-c3ccc(C)cc3)cc1)[C@@H]2CO | 3 | . | . | . | . | 7
CN(C)CCNC(=O)c1cccc(-c2cnc3c(NC=O)cc(-c4ccc(F)cc4)cn23)c1 | 18 | 0 | 4 | . | . | 31
COc1ccc2c3c(n(C)c2c1)[C@H](CO)N(C(=O)c1cnccn1)CC31CN(C(=O)c2ccncc2)C1 | . | . | . | . | . | -6
CN1C(=O)c2cc(NC(=O)Nc3ccc(Cl)cc3)ccc2OC[C@H]2O[C@H](CC(=O)O)CC[C@@H]21 | 10 | . | 0 | . | . | -6
COc1cccc(NC(=O)N[C@@H]2C=C[C@@H](CC(=O)NCc3ccccn3)O[C@@H]2CO)c1 | 4 | . | 5 | . | . | 0
CC1(C)Cc2c(sc(NC(=O)Cc3ccccc3)c2C#N)CO1 | -9 | 0 | . | 4 | 1 | -12
COc1cccc(NC(=S)Nc2ccc(F)cc2)c1 | 24 | 41* | 6 | 3 | -1 | 10
COc1cccc(S(=O)(=O)N(C)C[C@H]2OCc3ccccc3-c3c(n(C)c4ccccc34)C(=O)N([C@@H](C)CO)C[C@H]2C)c1 | 86* | . | -2 | . | . | 25
COc1ccc(CN2C[C@@H](C)[C@H](OC)CN(C)C(=O)c3ccc(NC(C)=O)cc3OC[C@H]2C)cc1 | 4 | . | . | . | . | -2
c1ccc(COc2ccc(-c3cc4nc(NCCOc5ccccc5)ccn4n3)cc2)cc1 | -11 | -3 | 5 | . | . | -9
COc1ncc(-c2ccc(N3C(c4ccsc4)=Cc4ccccc4C3CC(C)=O)cc2)cn1 (stereo not drawn) | 17 | 6 | . | . | . | 12
C[C@@H]1CN([C@@H](C)CO)C(=O)c2cc(NC(=O)CCCN(C)C)ccc2O[C@@H](C)CCCCO[C@@H]1CN(C)Cc1ccc2c(c1)OCO2 | -8 | . | . | . | . | 0
O=C(NCC[C@H]1CC[C@H](NS(=O)(=O)Cc2ccccc2)[C@H](CO)O1)C1CCOCC1 | -10 | . | -3 | . | . | -8
COc1cccc(S(=O)(=O)N(C)C[C@@H]2Oc3cc(C4=CCCC4)ccc3S(=O)(=O)N([C@@H](C)CO)C[C@H]2C)c1 | 20 | . | 2 | . | . | 22
SMILES | PAX8 inh HTS | Wnt bcat act | esBAF inh | TRPM1 prom inh | MITF TRPM1 HTS | EWS-Fli inh
O=C1CS/C(=N/N=C/c2c[nH]c3ccccc23)N1 | -4 | 0 | . | . | . | -10
CCCNC(=O)[C@H]1[C@H](CO)[C@H]2Cn3c(ccc(-c4ccc(F)cc4)c3=O)[C@H]2N1CCC | . | . | 0 | . | . | 10
CCCc1nc2oc3ccccc3c(=O)c2c(=O)n1-c1ccccc1 | -29 | 15 | . | . | . | -117
CCOc1cc(C(=O)CSc2nnc(CNc3ccc(Cl)cc3)o2)ccc1NC(=O)CC | . | -1 | -4 | 85* | -85 | 40
COC(=O)c1sccc1NC(=O)Nc1cc(C)cc(C)c1 | -103 | 0 | 80* | -46 | 42 | -56
CCN1[C@@H]2c3ccc(-c4ccccc4OC)c(=O)n3C[C@@H]2[C@@H](CO)[C@@H]1C(=O)NCC1CC1 | 2 | . | 1 | . | . | 5
COc1ccc(CCNC(=O)c2nonc2N)cc1 | -98 | 9 | 48* | -21 | . | .
CCOc1ccc(/C=C/C(=O)c2ccccc2)cc1OC | -173 | 76* | . | -45 | 44 | .
O=C(CSc1nnc(-c2cccnc2)o1)Nc1ccccc1F | -107 | 40* | 5 | -50 | 52 | -13
COc1ccc(-c2cc(C(F)(F)F)nc(SCC(N)=O)n2)cc1 | . | . | 51* | 4 | -5 | .
COc1ccc(Nc2ncnc3scc(-c4ccc(OC)cc4)c23)cc1 | 35 | -5 | . | 21 | -22 | 65*
CN(C)C(=O)CNc1ccn2nc(-c3cccc(Cl)c3)cc2n1 | -71 | 1 | 35 | . | . | -57
O=c1nc(N/N=C/c2c[nH]c3ccccc23)cn[nH]1 | -68 | 41* | . | -56 | 57 | -50
NC(=O)c1ccsc1NC(=O)COC(=O)c1ccc([N+](=O)[O-])o1 | -21 | 1 | -8 | 29 | -27 | -5
Cc1ccccc1-c1nnc(SCC#N)o1 | -10 | -1 | . | 4 | -6 | 6
O=C(Nc1ncc([N+](=O)[O-])s1)c1ccc2c(c1)OCO2 | 75* | -7 | -76 | 65* | -63 | 49
Cc1ccccc1N=CC=C1OC(C)(C)C(C)(C)O1 | 79* | -2 | . | -1 | 2 | -1
C=C1C(=O)[C@]23C[C@H]1CC[C@H]2[C@]1(C)[C@@H](OC(C)=O)CC[C@@](C)(C(=O)O)[C@H]1C[C@@H]3O | 101* | -15 | -34 | . | . | 38
O=C(N[C@H]1CC[C@@H](CCNS(=O)(=O)c2ccc(Cl)cc2)O[C@@H]1CO)c1cccnc1 | -16 | . | -1 | . | . | -5
C[C@@H]1CN([C@@H](C)CO)C(=O)c2cc(-c3ccc(C#N)cc3)cnc2O[C@H]1CN(C)Cc1cncnc1 | . | . | 3 | . | . | 1
Cc1nn(-c2ccccc2)c2sc(C(=O)N3CCCCC3)cc12 | . | -2 | 45* | -15 | 19 | .
